Assay [1] has as its target Cytochrome P450 3A4 (Homo sapiens) (UniProt P08684). The assay can be described thus: qHTS Assay for Inhibitors and Substrates of Cytochrome P450 3A4 (AID 884). Also: potency is read from the fitted curve at half-maximal effect; nearly all actives have a fitted effect of over 50% in size. In outline:
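20 nM human CYP3A4 with 25 uM Luciferin-PPXE (at KM) in 200 mM KPO4, preincubated 10 min with compound; NADPH regeneration started a 60 min RT reaction. Luciferin detected by luminescence, normalized to 57 uM ketoconazole as full inhibition.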
On the technique in general: In qHTS, concentration-response curves come from the screen itself.

For assay [2] the target is unchanged. Kind of assay: qHTS Assay for Activators of Cytochrome P450 3A4 (AID 885). Also: nearly all actives have a fitted effect of over 65% in size. The procedure, abridged:
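Signal was normalized against complete inhibition by 57 uM ketoconazole. The reaction used 20nM CYP3A4 with 25uM Luciferin-PPXE, 10-min compound preincubation and a 60-min NADPH-supported step at RT.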

Molecules are shown by their SMILES. Several values for one entry are separate records, joined by “and”; a condition that tells them apart may be missing. Equal values may be shown once. Unmarked numbers belong to inactive results. Inconclusive results are not listed. Activity calls are given as the source filed them. Calls follow the shape of the dose curve; as a rule, active = well fitted curve in the direction sought with a large enough effect; inconclusive = small, poorly fitted or top-dose-only effect, or another doubt; inactive = no such curve, though single readings can be large; an effect the other way counts as inactive or inconclusive.

Sequence of Cytochrome P450 3A4 (Homo sapiens) (P08684 whole entry, looked up): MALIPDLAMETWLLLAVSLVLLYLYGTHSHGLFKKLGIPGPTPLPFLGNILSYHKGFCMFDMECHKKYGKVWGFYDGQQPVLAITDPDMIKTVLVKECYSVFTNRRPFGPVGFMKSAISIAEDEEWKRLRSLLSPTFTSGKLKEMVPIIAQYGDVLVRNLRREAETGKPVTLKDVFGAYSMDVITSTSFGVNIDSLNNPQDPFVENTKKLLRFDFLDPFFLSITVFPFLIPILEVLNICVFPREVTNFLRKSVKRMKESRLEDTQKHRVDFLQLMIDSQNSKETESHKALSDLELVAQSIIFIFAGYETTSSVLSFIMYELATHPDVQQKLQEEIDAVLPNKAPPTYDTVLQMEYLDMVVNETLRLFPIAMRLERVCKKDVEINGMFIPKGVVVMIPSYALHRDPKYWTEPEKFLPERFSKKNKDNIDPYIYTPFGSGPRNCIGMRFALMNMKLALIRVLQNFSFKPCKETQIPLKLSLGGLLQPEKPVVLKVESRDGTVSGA

Consider `C/C(CCN1CCCCc2nc(C)c(C)cc21)=N\O[C@@H](C)CN1CCCc2nc(C)c(C)cc21`, for which the Potency in assay [1] is 3.16 µM (active). Also, in assay [2], the activity change, positive = activation was -61.2% [at 11.4 µM].

`CC1(C)CC(=O)c2c(oc3cc4c(cc23)OCO4)C1`: in assay [1], the Potency was 3.98 µM (active). Moreover, in assay [2], the Potency entry was “inactive”.

On to `COc1ccc(O[C@H]2C=C[C@@H](c3ccccc3)O[C@H]2COC(=O)CC/C(C)=N\O[C@@H](C)c2cc(-c3c(C)cc(C)cc3C)no2)cc1`, for which the Potency in assay [1] was 3.16 µM (active). Further, the activity change, positive = activation in assay [2] was -63.2% [at 11.4 µM].

As to `C/C(CCN1CCCc2nc(C)c(C)cc21)=N\O[C@@H](C)c1cn([C@H](CO)Cc2ccccc2)nn1`, the Potency in assay [1] is 2 µM (active). Moreover, the activity change, positive = activation in assay [2] was -60.4% [at 11.4 µM] and -67% [at 11.4 µM].

Consider `CO[C@@H]1COC(=O)CCC[C@@H](C)[C@H](OC)COC(=O)[C@H](Cc2ccccc2)NC(=O)C/C=C\[C@H]1C`, for which the Potency in assay [1] is 3.98 µM (active). The activity change, positive = activation in assay [2] was -87.8% [at 11.4 µM].

As to `COC(=O)c1cccc(C23CC4(C2)[C@H](CN(CC2CCCCC2)[C@@H]4c2ccccc2)C3c2ccc(Cl)nc2)c1` (stereo partly drawn), the Potency in assay [1] is 15.8 µM (active). Also, the Potency entry in assay [2] was “inactive”.

In the case of `CCC1=C(OC(=O)N(CC)CC)N2C(=O)OC(=NCCOC)[C@]2(C)[C@H]2C1=CC[C@H]1C(=O)N(CC(=O)OC)C(=O)[C@H]12`, the Potency in assay [1] is 10 µM (active). The Potency entry in assay [2] was “inactive”.

For the molecule `CO[C@H]1COC(=O)[C@H](C)NC(=O)C/C=C\[C@@H](C)[C@@H](NS(=O)(=O)c2ccc(C)cc2)COC(=O)[C@H](OCc2ccccc2)/C=C\[C@@H]1C`, the Potency in assay [1] was 3.16 µM (active). The activity change, positive = activation in assay [2] is -79.4% [at 11.4 µM].

Consider `Cc1ccc2oc(=O)c3c4cc(O)c(O)cc4oc3c2c1`, for which the Potency in assay [1] was 20 µM (active). Also, the Potency entry in assay [2] is “inactive”.

As for `CC(C)=CCC/C(C)=C/CO/N=C1/C[C@@H](O)[C@@H](O)[C@@H]2[C@@H]3C(=O)N(Cc4ccc5c(c4)OCO5)C(=O)[C@H]3CC[C@@H]12`, the Potency in assay [1] was 1.58 µM (active). For the same molecule, the activity change, positive = activation in assay [2] is -86.9% [at 11.4 µM].

Take `COC(=O)c1ccc(C(/C=C/[C@@H](C)C(=O)NCc2ccc(OC)c(O)c2)NC(=O)OCc2ccccc2)cc1` (stereo partly drawn): in assay [1], the Potency was 6.31 µM (active). Further, in assay [2], the Potency entry is “inactive”.

In the case of `COC(=O)[C@H]1C[C@@H]2CC[C@@H](O)C[C@@H]2N1Cc1c(F)cccc1Cl`, the Potency in assay [1] is 12.6 µM (active). Also, the Potency entry in assay [2] was “inactive”.

For `CCCOc1ccc(Br)cc1-c1cc(-c2ccc(Cl)cc2)[nH]c1-c1ccncc1`, the Potency in assay [1] is 1.26 µM (active). The Potency result in assay [2] is “inactive”.

Take `CCC1=C2CC[C@H]3C(=O)N(c4ccccc4)C(=O)[C@H]3[C@H]2[C@@]2(Cc3ccccc3)C(=NCc3ccccc3)OC(=O)N2C1=O`: in assay [1], the Potency was 5.01 µM (active). In addition, in assay [2], the Potency entry is “inactive”.

Regarding `COC(=O)c1cccc(C23CC4(C2)[C@H](CN(Cc2ccc(C(F)(F)F)cc2)[C@@H]4c2ccccc2)C3c2ccccc2)c1` (stereo partly drawn), the Potency in assay [1] was 12.6 µM (active). Moreover, in assay [2], the Potency result is “inactive”.

Regarding `CCC1=C2CC[C@H]3C(=O)N(c4ccccc4)C(=O)[C@H]3[C@H]2[C@@]2(C)C(=NCc3ccccc3)OC(=O)N2C1=O`, the Potency in assay [1] was 3.98 µM (active). For the same molecule, in assay [2], the Potency result was “inactive”.

`C/C(CCN1CCc2nc(-c3ccccc3)c(-c3ccccc3)cc2C1)=N\O[C@@H](C)CN1CCCCc2nc(C)c(C)cc21`: the Potency in assay [1] is 3.98 µM (active). In assay [2], the activity change, positive = activation was -84.8% [at 11.4 µM].

Regarding `COC(=O)[C@H]1C[C@H]2CC[C@H](O)C[C@H]2N1Cc1c(F)cccc1Cl`, the Potency in assay [1] is 12.6 µM (active). Moreover, the Potency result in assay [2] was “inactive”.

Turning to `COC(=O)[C@@H]1C[C@@H]2CC[C@@H](O)C[C@@H]2N1Cc1ccc(Cl)cc1`, in assay [1], the Potency is 15.8 µM (active). Also, the Potency result in assay [2] was “inactive”.

`CCC1=C2CC[C@H]3C(=O)N(CC(=O)OC)C(=O)[C@H]3[C@H]2[C@@]2(C)C(=NCCc3c[nH]c4ccccc34)OC(=O)N2C1=O`: in assay [1], the Potency is 6.31 µM (active). Moreover, in assay [2], the Potency result is “inactive”.

For the molecule `CCC1=C2CC[C@H]3C(=O)N(CC)C(=O)[C@H]3[C@H]2[C@@]2(Cc3ccccc3)C(=O)N(CCOC)C(=O)N2C1=O`, the Potency in assay [1] was 15.8 µM (active). The Potency entry in assay [2] is “inactive”.

In the case of `CCC1=C(OC(=O)N(CC)CC)N2C(=O)OC(=NCC(=O)OC)[C@]2(C)[C@H]2C1=CC[C@H]1C(=O)N(CC)C(=O)[C@H]12`, the Potency in assay [1] was 6.31 µM (active). Besides, in assay [2], the Potency result was “inactive”.

`Cn1c(=O)c(C(=O)COC(=O)c2cc(C(F)(F)F)nc3c(C(F)(F)F)cccc23)c(N)n(CC2CC2)c1=O`: the Potency in assay [1] was 3.98 µM (active). Also, the Potency result in assay [2] is “inactive”.

Consider `C/C(CCN1CCCCc2nc(C)c(C)cc21)=N\OC[C@@H](O)COCc1ccco1`, for which, in assay [1], the Potency is 3.98 µM (active). In assay [2], the activity change, positive = activation is -64.3% [at 11.4 µM].

In the case of `c1ccc(C2[C@H]3CN(Cc4cccnc4)[C@H](c4ccccc4)C34CC2(c2ccccc2)C4)cc1` (stereo partly drawn), the Potency in assay [1] is 1.58 µM (active). The Potency result in assay [2] is “inactive”.

Turning to `COC(=O)c1ccc(C(NC(=O)OCc2ccccc2)/C(F)=C/[C@@H](C)C(=O)NCc2cc(C)on2)cc1` (stereo partly drawn), the Potency in assay [1] is 2.51 µM (active). The Potency entry in assay [2] is “inactive”.

Consider `COC(=O)c1cccc(C23CC4(C2)[C@H](CN(Cc2cccnc2)[C@@H]4c2ccccc2)C3c2ccc(C(F)(F)F)cc2)c1` (stereo partly drawn), for which the Potency in assay [1] was 2.51 µM (active). Besides, the Potency entry in assay [2] is “inactive”.

In the case of `COC(=O)c1cccc(C23CC4(C2)[C@H](CN(C)[C@@H]4c2ccccc2)C3c2ccccc2)c1` (stereo partly drawn), the Potency in assay [1] is 7.94 µM (active). The Potency entry in assay [2] was “inactive”.

With `Cn1c(N)c(C(=O)COC(=O)c2cc(-c3ccccc3)nc3ccccc23)c(=O)n(C)c1=O`, the Potency in assay [1] is 12.6 µM (active). The Potency result in assay [2] is “inactive”.

For the origin of these results see PubChem BioAssay (NCATS).
